Measured values published in PubChem BioAssay.
Several values for one entry are separate records, joined by “and”; a condition that tells them apart may be missing. Equal entries are not always repeated. For some assays here: Entries with a potency or affinity are not part of this list. Activity calls are given as the source filed them.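 How the source made its calls, unless noted: active means compounds whose cell count with miR-34 switched on is under 0.7 times the count with it off; inactive means the rest.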 Residues, ends and D or L forms follow the SMILES beside them.

How the values were obtained:
[1] = differential killing of epithelial or mesenchymal cells, primary screen, imaging, PC-3E GFP, TEM4-18 mCherry, co-culture (AID 1345086;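 active means compounds killing one labelled cell type while sparing the other, by normalised counts and ratio limits, not self-fluorescent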;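 on all read-outs here: cells exposed to compound for 72 h before imaging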;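 on red/green cell ratio (normalised): normalised mesenchymal count divided by normalised epithelial count so high means epithelial killing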); conditions: imaging cell counts, at 1 µM; for red/green cell ratio (normalised): actives lie on both sides, counts scaled to control wells, 1 = unselective
[2] = sensitizers of A549 cells to miR-34 induction, primary screen, imaging, A549 dox-inducible miR-34, nuclei and caspase counts (AID 1347080); conditions: A549 miR-34 inducible, Hoechst nuclei count, 48 h
[3] = biological target: NAD(+) hydrolase SARM1 (Homo sapiens) (UniProt Q6SZW1); test: SARM1 TIR NADase inhibitors, cell lysate, NAD-Glo luminescence (AID 1508614;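 active means compound whose remaining NAD level is above about 45 nM, limit read from the data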); conditions: SAM-TIR HEK293T lysate NADase, at 1 µM, stronger effect = higher value
[4] = biological target: Mitogen-activated protein kinase 7 (Homo sapiens) (UniProt Q13164); test: ERK5 transactivation activators in reporter cells, primary screen, cell-based, HTS (AID 1508626;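 active means luciferase signal above three times the same-plate solvent-only control wells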;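 further: luciferase driven by Gal4-ERK5 fusion binding five Gal4 sites before minimal TATA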); conditions: HeLa Gal4-ERK5 transactivation, 18 h, at 5 µM, stronger effect = higher value
[5] = polyglutamine-triggered caspase-3 activation inhibitors, cell-based (AID 1583); conditions: polyglutamine-induced caspase-3 activation, cell assay; stronger effect = higher value;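 tested at 10 µM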
[6] = suppressors of polyQ aggregation in yeast, 75Q-TubU reporter (AID 1593); conditions: Yeast 75Q polyglutamine aggregation reporter
[7] = rescue of polyQ-huntingtin neuronal dysfunction in worms, whole organism, C. elegans mechanosensory neurons, N-terminal huntingtin (AID 1599); conditions: touch response, stronger effect = higher value
[8] = inhibitors of mitochondrial cytochrome c release, biochemical, purified mitochondria (AID 1603); conditions: stronger effect = lower value;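 further: mouse liver mitochondria challenged with calcium chloride; signal normalized to the plate average as 100%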
[9] = inhibitors of polyQ protein aggregation (AID 1604); conditions: polyglutamine-induced protein aggregation inhibition assay; stronger effect = higher value; tested at 2.5 µM
[10] = enhancers of glutamate uptake in motor neurons, MN-1 cell line (AID 1612); conditions: MN-1 motor neuron cells, stronger effect = higher value;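 further: tested at 1 µM final; 0% = mean of DMSO vehicle wells on each plate; positive means more glutamate uptake than control and negative means less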
[11] = reducers of polyQ inclusions in PC12 cells, cell-based, NGF-treated PC12, GFPQ80 (AID 1614); conditions: PC12 NGF-treated GFP-polyQ80 inclusion reduction;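 further: lower means fewer inclusions and 0 means no inclusions at all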
[12] = suppressors of polyglutamine aggregation in yeast, 75Q-TubH (AID 1616); conditions: S. cerevisiae 75Q-TubH polyglutamine aggregation suppression; stronger effect = higher value
[13] = liver-stage malaria parasite growth inhibition, primary screen, cell-based, HepG2, luciferase luminescence, HepG2 viability (AID 624349; in the data active means parasite load remaining mostly below about 12%, no sharp cut-off; inactive means mostly above about 10%;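 further: 100% = mean of DMSO negative control wells on the same plate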); conditions: P. berghei liver stage in HepG2, luciferase luminescence, concentration not given here; parasite load remaining: stronger effect = lower value; viability: measured here: HepG2 viability without parasites
[14] = hESC survival regulators, cell-based (AID 493140; call rule not given here;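 further: cells exposed to compounds for four days before counting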); conditions: human embryonic stem cell survival screen; stronger effect = higher value
[15] = measured here: epithelial PC-3E GFP cell survival
[16] = measured here: mesenchymal TEM4-18 mCherry cell survival
[17] = stronger effect = lower value, cell number ratio, induced over uninduced
[18] = measured here: relative caspase fold change +Dox/-Dox
[19] = measured here: total cells with miR-34 induction, stronger effect = lower value
[20] = measured here: total cells without miR-34 induction

Chain of Mitogen-activated protein kinase 7 (Homo sapiens) (Q13164 whole entry, looked up, the tested form may be a part): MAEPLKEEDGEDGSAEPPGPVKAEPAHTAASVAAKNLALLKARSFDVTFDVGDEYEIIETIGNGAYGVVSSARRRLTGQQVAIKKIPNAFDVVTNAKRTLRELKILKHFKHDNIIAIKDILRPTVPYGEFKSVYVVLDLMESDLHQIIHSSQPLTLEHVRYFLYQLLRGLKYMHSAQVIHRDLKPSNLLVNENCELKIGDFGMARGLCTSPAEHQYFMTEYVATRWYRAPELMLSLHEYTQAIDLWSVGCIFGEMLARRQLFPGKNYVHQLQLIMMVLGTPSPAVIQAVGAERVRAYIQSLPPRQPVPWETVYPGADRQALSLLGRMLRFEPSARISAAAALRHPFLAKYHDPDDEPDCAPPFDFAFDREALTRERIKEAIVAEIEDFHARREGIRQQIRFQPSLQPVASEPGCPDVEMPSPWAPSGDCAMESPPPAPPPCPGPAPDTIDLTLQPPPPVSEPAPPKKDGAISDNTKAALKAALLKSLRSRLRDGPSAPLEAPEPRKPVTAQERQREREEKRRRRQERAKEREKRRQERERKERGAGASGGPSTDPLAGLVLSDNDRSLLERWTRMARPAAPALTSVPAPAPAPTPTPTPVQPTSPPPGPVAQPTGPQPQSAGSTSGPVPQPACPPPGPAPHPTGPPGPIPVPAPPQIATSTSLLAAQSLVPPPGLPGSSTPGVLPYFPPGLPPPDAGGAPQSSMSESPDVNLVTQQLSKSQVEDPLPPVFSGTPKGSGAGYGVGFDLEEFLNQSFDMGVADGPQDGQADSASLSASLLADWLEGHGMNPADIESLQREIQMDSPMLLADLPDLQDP
Chain of NAD(+) hydrolase SARM1 (Homo sapiens) (Q6SZW1 whole entry, looked up, the tested form may be a part): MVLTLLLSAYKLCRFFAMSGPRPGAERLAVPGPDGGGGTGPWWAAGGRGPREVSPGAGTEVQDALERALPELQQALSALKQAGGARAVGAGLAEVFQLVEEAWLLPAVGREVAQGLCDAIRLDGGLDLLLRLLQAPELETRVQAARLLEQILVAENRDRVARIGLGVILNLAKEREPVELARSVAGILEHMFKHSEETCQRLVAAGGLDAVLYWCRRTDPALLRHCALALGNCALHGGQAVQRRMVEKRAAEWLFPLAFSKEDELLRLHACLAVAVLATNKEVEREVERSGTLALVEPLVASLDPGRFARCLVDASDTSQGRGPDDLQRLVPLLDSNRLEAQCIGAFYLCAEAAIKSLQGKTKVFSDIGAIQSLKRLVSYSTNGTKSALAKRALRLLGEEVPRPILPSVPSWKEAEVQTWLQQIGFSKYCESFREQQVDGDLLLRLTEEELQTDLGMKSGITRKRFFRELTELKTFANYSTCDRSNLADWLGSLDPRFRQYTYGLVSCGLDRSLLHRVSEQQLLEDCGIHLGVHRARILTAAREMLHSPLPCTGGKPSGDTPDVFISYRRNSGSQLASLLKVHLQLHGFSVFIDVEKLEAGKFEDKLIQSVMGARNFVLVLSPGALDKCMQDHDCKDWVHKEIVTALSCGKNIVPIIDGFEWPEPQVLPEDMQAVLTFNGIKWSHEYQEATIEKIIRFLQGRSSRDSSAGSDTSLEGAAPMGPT

SMILES	red/green cell ratio (normalised) [1]	normalised cell number [1, 15]	normalised cell number [1, 16]	fold change [2, 17]	fold change [2, 18]	cell count [2, 19]	cell count [2, 20]	remaining NAD [3]	luciferase signal [4]	inhibition [5] [%]	score [6]	rescue above control [7]	cytochrome c release ratio [8]	inhibition of aggregation [9] [%]	glutamate uptake change [10] [%]	inclusion score [11]	aggregation suppression score [12]	parasite load remaining [13]	viability [13]	survival [14]
CN(C)c1cnccn1	1.02 (inactive)	0.95	0.97	0.783 (inactive)	1.07	6710	8560	10 nM (inactive)												
C[C@H]1CC2C3CCC4=CC(=O)C=C[C@]4(C)[C@@]3(F)[C@@H](O)C[C@]2(C)[C@@]1(O)C(=O)COP(=O)(O)O (some centres undefined)	1.28 (inactive)	1.37	1.75	0.873 (inactive)	1.02	6310	7220		92 AU (inactive)											
CC(O)(CC(=O)O)CC(=O)O	1.15 (inactive)	0.86	0.99	0.913 (inactive)	1.16	8220	9000	10 nM (inactive)												
CC(=O)Oc1c(C)c(C)c2c(c1C)CCC(C)(CCCC(C)CCCC(C)CCCC(C)C)O2 (centres undefined)	0.9 (inactive)	0.92	0.84	0.901 (inactive)	1.55	11100	12300		44 AU (inactive)	1.05	-0.71	1.2	0.62	56.3	6.04	2	0.546	74.6% (inactive)	96%	
C[N+]1(C)C2CC[C@H]1CC(OC(=O)C(O)c1ccccc1)C2 (some centres undefined)	0.83 (inactive)	1.16	0.97	0.874 (inactive)	1.28	10300	11800			5.29	1.53	12.1	0.9	65.1	-16.5	2	1.36	95.8% (inactive) and 69.2% (inactive)	75.7% and 100%	
CC(C)[C@H](NC(=O)[C@H](CC(=O)O)NC(=O)[C@H](CCCCN)NC(=O)[C@@H](N)CCCN=C(N)N)C(=O)N[C@@H](Cc1ccc(O)cc1)C(=O)O (H-RKDVY-OH)	0.91 (inactive)	1.09	0.99	0.895 (inactive)	0.732	8230	9190	10 nM (inactive)												
Nc1ccc(S(=O)(=O)[O-])cc1.Nc1ccc(S(=O)(=O)[O-])cc1.[Zn+2]	0.95 (inactive)	1.26	1.2	0.91 (inactive)	2.98	11500	12600		56 AU (inactive)									34.7% (inactive)	93.6%	
CC(=O)NS(=O)(=O)c1ccc(NC(=O)c2ccccc2C(=O)O)cc1	0.81 (inactive)	1.22	0.99	0.886 (inactive)	0.953	8920	10100	10 nM (inactive)	100 AU (inactive)											
CC(=O)Oc1c(C)cccc1C(=O)O	0.87 (inactive)	1.16	1	0.895 (inactive)	0.783	8780	9810	10 nM (inactive)	56 AU (inactive)											
CCC(=O)O[C@H](CC(=O)O)C[N+](C)(C)C	1.18 (inactive)	1.03	1.22	0.986 (inactive)	0.77	8930	9060	10 nM (inactive)												
CCOC(=O)Nc1nc2ccccc2[nH]1	1.08 (inactive)	0.9	0.97	0.84 (inactive)	2.72	8540	10200	10 nM (inactive)	88 AU (inactive)									62.9% (inactive)	103%	
FC(F)(F)COCC(F)(F)F	0.7 (inactive)	1.25	0.88	0.879 (inactive)	0.825	10400	11900	10 nM (inactive)	60 AU (inactive)									45.8% (inactive)	107%	
COc1cc(/C=C/C(=O)N2CCC=CC2=O)cc(OC)c1OC	1.8 (active)	0.39	0.7	0.965 (inactive)	1.26	3400	3530		460 AU (active)									-9.42% (inactive) and 36.9% (inactive)	36.5% and 76.3%	0.417 (inactive)
CC(=O)Nc1ccc(S(=O)(=O)c2ccc(NC(C)=O)cc2)cc1	0.78 (inactive)	1.22	0.95	0.909 (inactive)	4.36	10600	11700	25 nM (inactive)	44 AU (inactive)									52.4% (inactive)	147%	
CO[C@H]1C[C@H](O[C@H]2[C@H](C)[C@@H](OC3O[C@H](C)C[C@H](N(C)C)[C@H]3O)[C@@H](C)C[C@]3(CO3)C(=O)[C@H](C)[C@@H](O)[C@@H](C)[C@@H](C)OC(=O)[C@@H]2C)O[C@@H](C)[C@@H]1O (some centres undefined)	1.12 (inactive)	0.84	0.94	0.824 (inactive)	2.52	10700	13000			27	1.24	28.2	0.97	7.94	5.06	2	1.24	283% (inactive) and 48.5% (inactive)	76% and 96.5%	
